Test results published in PubChem BioAssay AID2315 (National Center for Advancing Translational Sciences (NCATS), 2010).
Hit rate of the full screen: of about 290,000 compounds, about 27,000 (9.3%) were called active. The list comes from a sample in which actives are over-represented; it also holds similar structures and randomly drawn compounds. Unmarked numbers belong to inactive results. Cut-off read from the data, not from the text of the source: active = inhibition mostly above about 28% (no sharp cut-off); inactive = mostly below about 43%.

Assay: A qHTS for Small Molecule Inhibitors of Shiga Toxin; note: 0% is about no effect
Settings: Vero cells, Shiga toxin protein synthesis inhibition reporter; at 38.7 µM, hits give high values

| Compound | inhibition |
| --- | --- |
| C=CCN(C(=O)Cn1ncc2c1-c1cc(C)ccc1OC2)c1ccccc1 | -10.9% |
| C=CCc1cccc(/C=N/NC(=O)COc2ccc(-n3cnnn3)cc2)c1O | 19.1% |
| Cc1nc([N+](=O)[O-])cn1CC(=O)Nc1ccc(Cl)cc1 | -12.3% |
| O=C(CCN1C(=O)[C@@H]2Cc3ccccc3CN2C1=O)NCc1ccccc1 | -1.35% |
| CC(=O)CCC(=O)c1ccc2ccccc2c1 | 52.7% (active) |
| CSCC[C@H](NC(=O)N1CCn2c1nc1ccccc12)C(=O)NC1CCCCC1 | 21.5% |
| COC(=O)c1ccc(N2CCOCC2)c(NC(=O)c2ccc(Br)o2)c1 | 31.4% |
| Cc1ccc(-c2noc(CNC(=O)c3ccoc3C)n2)cc1 | -9.24% |
| O=C(Nc1ccc(Cl)cc1)Nc1ccc(Oc2cccnc2)nc1 | 51.4% (active) |
| COC(=O)CSc1ncnc2c1cnn2-c1ccc(C)cc1C | -5.7% |
| Cc1ccc(C(=O)NCC(=O)NCc2cc(=O)n(C)c(=O)n2C)cc1 | -10.2% |
| CCNCc1cc2cc(C)ccc2[nH]c1=O | 12% |
| O=S(=O)(Nc1cccc2cccnc12)c1cccc2cccnc12 | -6.53% |
| CCCCC(c1nnnn1CS(=O)(=O)c1ccc(C)cc1)N1CCC(C(N)=O)CC1 (stereo not drawn) | -8.35% |
| CCN1CCN(C(=O)Cn2nc(C)n3c(cc4c(OC)cccc43)c2=O)CC1 | -14.6% |
| Cc1ccc2nc(-c3ccc(SCC(=O)Nc4cc(C)on4)nc3)[nH]c2c1 | 71.3% (active) |
| COc1ccc(-n2nc(C(=O)NCC(=O)N3CCN(c4ccccc4OC)CC3)c3ccccc3c2=O)c(OC)c1 | 73.3% (active) |
| CCN1C(=O)/C(=C2\SC(N3CCCCC3)=NC2=O)c2ccccc21 | 52.1% (active) |
| CC(C)Cc1cc(C(=O)NCCc2ccccc2)no1 | 87.5% (active) |
| CSc1ncccc1C(=O)Nc1ccc(C)cn1 | 34% |
| COc1ccc(NC(=O)CNC(=O)Cn2ccc3ccccc3c2=O)c(OC)c1 | -5.3% |
| Cc1cccc(NC(=O)Nc2nnc(-c3ccccc3)o2)c1 | -5.35% |
| COc1ccc(C(=O)c2c(C)c(CCC#N)n3ccccc23)c(OC)c1 | -12.7% |
| Cc1cc(=O)cc(C)n1-c1ccc(Cl)c(Cl)c1 | 14.3% |
| CC(=O)Nc1ccc(NC(=O)COc2ccccc2C(=O)Nc2cccc(Cl)c2Cl)cc1 | 12.3% |
| CCOC(=O)c1c(-c2ccccc2)oc2ccc(OCC(N)=O)cc12 | -3.18% |
| CCCc1ccc(OCC(O)CN2CCN(C(=O)OCC)CC2)cc1 (stereo not drawn) | -4.04% |
| COc1ccc(C(O)(C2CCCCC2)C(CN2CCCC2)c2ccccc2)cc1 (stereo not drawn) | 0.707% |
